{
  "source": "the supplement of paper PMC10849652",
  "note": "Of roughly 7,900 targets only a part is listed; those with a hit were picked by preference. About 0.6% of all pairs of compound and target were hits.",
  "data": [
    {"compound": "CC(C)(C)Cn1c(N)nc2ccc(-c3[nH]c(C(C)(C)C)nc3-c3ccc(F)cc3)nc21 [ralimetinib]", "assay": "log2 fold change, soluble protein after heating vs DMSO (PISA); higher = thermal stabilisation; K562 cells, 10 uM, 30 min; active = over 0.2 and 3.5 SD of the protein, either way, in both replicates (recomputed)", "summary_of_the_method": "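Values are thermal stability changes relative to control samples and are taken from duplicates. They are stated as log2 fold changes. Before quantification by TMTpro 16plex LC-MS/MS with equalised channel sums, K562 cells at 2×10^6 cells/mL were treated with 10 μM compound for 30 min, heated in aliquots for 3 min across 48°C-58°C, pooled, extracted in PBS with 0.5% NP-40 at 4°C, and centrifuged at 21,000xg for 90 min to give the soluble supernatant.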", "values": [
      {"target": "EOGT (UniProt Q5NDL2)", "log2 fold change": "-0.036 (inactive)"},
      {"target": "CUEDC2 (UniProt Q9H467)", "log2 fold change": "-0.026 (inactive)"},
      {"target": "DDX5 (UniProt P17844)", "log2 fold change": "-0.024 (inactive)"},
      {"target": "EIF4E2 (UniProt O60573)", "log2 fold change": "0.012 (inactive)"},
      {"target": "ERLIN1 (UniProt O75477)", "log2 fold change": "0.054 (inactive)"},
      {"target": "EEF1AKNMT (UniProt Q8N6R0)", "log2 fold change": "0.141 (inactive)"},
      {"target": "EIF4A1 (UniProt P60842)", "sequence (P60842 whole entry, looked up)": "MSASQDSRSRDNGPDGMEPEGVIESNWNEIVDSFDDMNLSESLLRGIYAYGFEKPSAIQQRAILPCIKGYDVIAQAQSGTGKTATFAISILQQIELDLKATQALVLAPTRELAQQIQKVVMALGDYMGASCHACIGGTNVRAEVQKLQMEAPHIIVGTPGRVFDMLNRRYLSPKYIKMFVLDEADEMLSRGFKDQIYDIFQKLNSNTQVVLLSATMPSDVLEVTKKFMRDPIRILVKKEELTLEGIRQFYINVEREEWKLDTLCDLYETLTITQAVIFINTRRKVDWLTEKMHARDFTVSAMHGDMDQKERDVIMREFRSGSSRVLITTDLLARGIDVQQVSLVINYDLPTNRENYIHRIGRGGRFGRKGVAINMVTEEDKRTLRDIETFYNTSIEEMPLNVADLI", "log2 fold change": "0.026 (inactive)"},
      {"target": "DCTPP1 (UniProt Q9H773)", "log2 fold change": "0.062 (inactive)"},
      {"target": "DNAJB12 (UniProt Q9NXW2)", "log2 fold change": "-0.767 (active)"},
      {"target": "DDX4 (UniProt Q9NQI0)", "log2 fold change": "-0.063 (inactive)"},
      {"target": "EXOC2 (UniProt Q96KP1)", "sequence (Q96KP1 whole entry, looked up)": "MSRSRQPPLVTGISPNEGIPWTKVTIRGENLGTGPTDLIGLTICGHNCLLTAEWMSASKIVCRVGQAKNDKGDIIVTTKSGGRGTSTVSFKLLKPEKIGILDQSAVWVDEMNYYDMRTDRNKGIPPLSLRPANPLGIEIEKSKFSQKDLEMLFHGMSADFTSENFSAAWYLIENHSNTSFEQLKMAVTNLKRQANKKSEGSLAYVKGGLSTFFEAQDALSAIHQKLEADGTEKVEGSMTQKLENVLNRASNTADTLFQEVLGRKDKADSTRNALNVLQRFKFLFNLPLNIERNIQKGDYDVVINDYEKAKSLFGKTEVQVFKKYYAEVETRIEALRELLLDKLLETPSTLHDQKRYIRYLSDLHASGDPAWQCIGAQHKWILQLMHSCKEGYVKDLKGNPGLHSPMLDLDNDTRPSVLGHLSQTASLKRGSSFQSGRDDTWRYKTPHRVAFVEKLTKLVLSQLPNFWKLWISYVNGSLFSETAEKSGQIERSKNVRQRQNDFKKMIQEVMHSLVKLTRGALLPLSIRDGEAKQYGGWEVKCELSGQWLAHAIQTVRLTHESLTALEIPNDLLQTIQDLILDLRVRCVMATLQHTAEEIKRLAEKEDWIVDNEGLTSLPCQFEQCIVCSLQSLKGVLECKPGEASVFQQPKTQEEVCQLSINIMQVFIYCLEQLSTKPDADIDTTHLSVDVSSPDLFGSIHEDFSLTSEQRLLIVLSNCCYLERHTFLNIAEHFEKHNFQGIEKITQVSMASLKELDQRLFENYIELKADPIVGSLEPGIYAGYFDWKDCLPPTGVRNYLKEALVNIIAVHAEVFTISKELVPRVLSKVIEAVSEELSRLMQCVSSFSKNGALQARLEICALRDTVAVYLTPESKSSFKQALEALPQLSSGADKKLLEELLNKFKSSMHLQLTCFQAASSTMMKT", "log2 fold change": "0.08 (inactive)"},
      {"target": "DMAC1 (UniProt Q96GE9)", "log2 fold change": "-0.011 (inactive)"},
      {"target": "EEA1 (UniProt Q15075)", "log2 fold change": "-0.068 (inactive)"},
      {"target": "DDX46 (UniProt Q7L014)", "log2 fold change": "-0.095 (inactive)"},
      {"target": "CYP51A1 (UniProt Q16850)", "sequence (Q16850 whole entry, looked up)": "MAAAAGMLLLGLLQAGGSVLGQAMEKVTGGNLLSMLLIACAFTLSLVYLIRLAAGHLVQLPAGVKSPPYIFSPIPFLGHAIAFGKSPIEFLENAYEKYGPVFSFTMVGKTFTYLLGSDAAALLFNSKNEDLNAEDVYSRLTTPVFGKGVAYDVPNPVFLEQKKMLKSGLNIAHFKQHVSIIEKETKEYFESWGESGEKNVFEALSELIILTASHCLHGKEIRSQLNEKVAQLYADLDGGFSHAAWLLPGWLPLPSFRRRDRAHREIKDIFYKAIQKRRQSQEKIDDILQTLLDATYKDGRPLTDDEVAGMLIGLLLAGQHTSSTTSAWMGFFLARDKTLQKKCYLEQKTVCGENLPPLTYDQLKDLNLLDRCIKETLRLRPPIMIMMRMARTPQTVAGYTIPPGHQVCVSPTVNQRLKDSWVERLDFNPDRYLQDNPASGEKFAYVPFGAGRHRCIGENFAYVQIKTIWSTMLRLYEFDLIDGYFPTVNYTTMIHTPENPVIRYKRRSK", "log2 fold change": "0.064 (inactive)"},
      {"target": "DCTN1 isoform 4 (UniProt Q14203)", "log2 fold change": "0.114 (inactive)"},
      {"target": "CWC27 (UniProt Q6UX04)", "sequence (Q6UX04 whole entry, looked up)": "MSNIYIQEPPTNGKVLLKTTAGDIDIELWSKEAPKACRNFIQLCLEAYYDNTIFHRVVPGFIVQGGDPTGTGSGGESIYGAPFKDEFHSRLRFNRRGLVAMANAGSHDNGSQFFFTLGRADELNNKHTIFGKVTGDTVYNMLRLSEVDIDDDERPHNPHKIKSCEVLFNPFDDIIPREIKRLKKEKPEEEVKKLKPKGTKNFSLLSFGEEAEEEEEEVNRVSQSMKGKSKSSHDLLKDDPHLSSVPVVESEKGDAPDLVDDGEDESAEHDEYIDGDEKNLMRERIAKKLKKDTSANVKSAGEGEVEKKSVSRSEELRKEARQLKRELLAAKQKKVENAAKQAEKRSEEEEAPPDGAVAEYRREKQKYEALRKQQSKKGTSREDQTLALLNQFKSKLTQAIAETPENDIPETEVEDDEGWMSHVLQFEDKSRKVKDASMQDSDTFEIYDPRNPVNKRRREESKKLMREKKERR", "log2 fold change": "0.048 (inactive)"},
      {"target": "DNAJC19 (UniProt Q96DA6)", "log2 fold change": "0.029 (inactive)"},
      {"target": "DUS2 (UniProt Q9NX74)", "sequence (Q9NX74 whole entry, looked up)": "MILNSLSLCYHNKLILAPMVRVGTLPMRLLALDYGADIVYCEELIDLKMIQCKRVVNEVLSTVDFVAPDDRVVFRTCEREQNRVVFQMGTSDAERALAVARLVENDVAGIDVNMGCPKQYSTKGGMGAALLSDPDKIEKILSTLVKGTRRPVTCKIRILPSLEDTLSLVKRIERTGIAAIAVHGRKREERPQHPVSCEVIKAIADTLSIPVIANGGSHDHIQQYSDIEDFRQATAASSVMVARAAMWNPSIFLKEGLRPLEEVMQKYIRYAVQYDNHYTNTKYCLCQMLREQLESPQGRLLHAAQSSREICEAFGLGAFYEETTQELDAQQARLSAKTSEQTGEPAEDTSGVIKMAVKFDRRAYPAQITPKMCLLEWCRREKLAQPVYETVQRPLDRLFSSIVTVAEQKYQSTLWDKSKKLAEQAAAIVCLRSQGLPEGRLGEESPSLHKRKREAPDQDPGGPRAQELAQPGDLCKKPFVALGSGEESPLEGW", "log2 fold change": "0.033 (inactive)"},
      {"target": "ECH1 (UniProt Q13011)", "log2 fold change": "0.087 (inactive)"},
      {"target": "DBT (UniProt P11182)", "log2 fold change": "0.109 (inactive)"},
      {"target": "FAAP100 (UniProt Q0VG06)", "sequence (Q0VG06 whole entry, looked up)": "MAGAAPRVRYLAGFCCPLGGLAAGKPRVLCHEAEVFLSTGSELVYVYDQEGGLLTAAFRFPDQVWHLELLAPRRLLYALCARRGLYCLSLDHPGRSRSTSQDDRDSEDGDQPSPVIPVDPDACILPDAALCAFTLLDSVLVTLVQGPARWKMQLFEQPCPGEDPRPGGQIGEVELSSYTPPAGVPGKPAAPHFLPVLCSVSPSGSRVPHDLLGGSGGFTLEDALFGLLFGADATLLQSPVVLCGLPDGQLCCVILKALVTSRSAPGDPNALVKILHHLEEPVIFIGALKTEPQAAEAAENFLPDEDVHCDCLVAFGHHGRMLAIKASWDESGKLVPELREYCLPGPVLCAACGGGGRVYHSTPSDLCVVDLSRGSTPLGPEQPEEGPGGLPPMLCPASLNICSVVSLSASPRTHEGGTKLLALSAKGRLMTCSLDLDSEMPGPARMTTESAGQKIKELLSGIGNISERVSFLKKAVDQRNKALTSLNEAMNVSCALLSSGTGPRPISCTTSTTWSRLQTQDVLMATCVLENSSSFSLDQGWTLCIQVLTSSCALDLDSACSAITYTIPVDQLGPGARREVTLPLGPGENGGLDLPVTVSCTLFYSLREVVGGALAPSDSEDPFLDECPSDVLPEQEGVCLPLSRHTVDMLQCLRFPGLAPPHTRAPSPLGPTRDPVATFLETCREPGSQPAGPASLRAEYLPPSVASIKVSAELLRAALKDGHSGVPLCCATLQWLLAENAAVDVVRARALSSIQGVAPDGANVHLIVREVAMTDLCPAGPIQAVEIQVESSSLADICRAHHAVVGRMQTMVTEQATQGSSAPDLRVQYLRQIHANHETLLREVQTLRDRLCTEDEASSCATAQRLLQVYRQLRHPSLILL", "log2 fold change": "-0.065 (inactive)"},
      {"target": "FAM207A (UniProt Q9NSI2)", "log2 fold change": "0.123 (inactive)"},
      {"target": "EEF1D isoform 2 (UniProt P29692)", "log2 fold change": "0.026 (inactive)"},
      {"target": "DNAH11 (UniProt Q96DT5)", "log2 fold change": "-0.285 (inactive)"},
      {"target": "DAB2 (UniProt P98082)", "log2 fold change": "0.082 (inactive)"},
      {"target": "DYNC1LI2 (UniProt O43237)", "sequence (O43237 whole entry, looked up)": "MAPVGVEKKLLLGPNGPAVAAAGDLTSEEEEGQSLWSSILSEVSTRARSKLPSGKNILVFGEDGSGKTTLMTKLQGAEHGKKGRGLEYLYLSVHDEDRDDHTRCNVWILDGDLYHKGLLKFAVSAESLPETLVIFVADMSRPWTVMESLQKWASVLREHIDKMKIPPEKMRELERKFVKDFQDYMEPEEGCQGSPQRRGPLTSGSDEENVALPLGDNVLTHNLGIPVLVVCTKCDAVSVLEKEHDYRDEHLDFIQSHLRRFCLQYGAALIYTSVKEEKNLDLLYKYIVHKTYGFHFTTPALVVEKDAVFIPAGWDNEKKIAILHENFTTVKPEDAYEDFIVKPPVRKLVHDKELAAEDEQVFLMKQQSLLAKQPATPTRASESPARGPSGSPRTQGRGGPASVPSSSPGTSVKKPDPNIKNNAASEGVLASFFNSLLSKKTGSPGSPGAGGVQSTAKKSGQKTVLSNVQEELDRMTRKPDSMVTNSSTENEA", "log2 fold change": "0.124 (inactive)"},
      {"target": "DNAJC7 (UniProt Q99615)", "log2 fold change": "-0.014 (inactive)"},
      {"target": "DLD (UniProt P09622)", "sequence (P09622 whole entry, looked up)": "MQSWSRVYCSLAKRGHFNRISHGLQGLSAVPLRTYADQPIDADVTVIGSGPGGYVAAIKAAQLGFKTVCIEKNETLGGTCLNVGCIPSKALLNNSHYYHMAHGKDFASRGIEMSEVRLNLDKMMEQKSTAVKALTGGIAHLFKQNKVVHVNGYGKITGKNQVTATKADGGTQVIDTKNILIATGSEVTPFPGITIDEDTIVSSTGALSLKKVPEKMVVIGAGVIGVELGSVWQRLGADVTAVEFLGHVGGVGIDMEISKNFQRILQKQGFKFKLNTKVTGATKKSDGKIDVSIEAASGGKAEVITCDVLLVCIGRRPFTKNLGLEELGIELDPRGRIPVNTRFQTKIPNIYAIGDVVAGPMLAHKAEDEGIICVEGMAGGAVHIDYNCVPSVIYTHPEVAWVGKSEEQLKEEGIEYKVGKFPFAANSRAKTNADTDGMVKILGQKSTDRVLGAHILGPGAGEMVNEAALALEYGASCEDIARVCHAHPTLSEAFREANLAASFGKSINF", "log2 fold change": "-0.004 (inactive)"},
      {"target": "DCAF10 (UniProt Q5QP82)", "log2 fold change": "-0.082 (inactive)"},
      {"target": "DCAF6 isoform 3 (UniProt Q58WW2)", "log2 fold change": "-0.022 (inactive)"},
      {"target": "FAM122A (UniProt Q96E09)", "log2 fold change": "-0.053 (inactive)"},
      {"target": "FAM83D (UniProt Q9H4H8)", "log2 fold change": "0.145 (inactive)"},
      {"target": "DNAJB1 (UniProt P25685)", "log2 fold change": "0 (inactive)"},
      {"target": "DNTTIP2 (UniProt Q5QJE6)", "log2 fold change": "0.089 (inactive)"},
      {"target": "CTSL (UniProt P07711)", "sequence (P07711 whole entry, looked up)": "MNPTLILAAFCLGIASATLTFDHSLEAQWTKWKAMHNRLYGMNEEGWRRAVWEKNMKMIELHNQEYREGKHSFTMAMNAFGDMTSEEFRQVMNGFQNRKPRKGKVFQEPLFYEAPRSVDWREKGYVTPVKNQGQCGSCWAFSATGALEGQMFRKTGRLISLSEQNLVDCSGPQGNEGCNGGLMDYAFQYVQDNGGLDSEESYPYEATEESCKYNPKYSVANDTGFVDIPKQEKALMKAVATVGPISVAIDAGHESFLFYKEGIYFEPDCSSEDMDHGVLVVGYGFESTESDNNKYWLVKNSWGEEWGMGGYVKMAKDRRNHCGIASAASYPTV", "log2 fold change": "0.022 (inactive)"},
      {"target": "CTSV (UniProt O60911)", "log2 fold change": "-0.035 (inactive)"},
      {"target": "EDC3 (UniProt Q96F86)", "log2 fold change": "0.013 (inactive)"},
      {"target": "EIF3J (UniProt O75822)", "log2 fold change": "0.093 (inactive)"}
    ]}
  ]
}
